# Reference: PubChem BioAssay AID2501 (Southern Research Specialized Biocontainment Screening …, 2010)
# Screen size: about 2,200 compounds; about 1,200 (55%) were called active. The limit is not given here; nearly all actives have IC50 up to about 92 µM. The set was probably picked from earlier hits. The list shows a part of the results.
# Assay: counter assay for TAg ATPase ADP read-out – biochemical, ADP-Hunter, fluorescence, counter-screen (AID 2501);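 also: purified T antigen ATPase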;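 as to inhibition: 0% = enzyme with vehicle and 100% = reference inhibitor wells; higher means more inhibition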
# Settings: series mostly up to 100 µM; inhibition: at the top concentration
SMILES,IC50,inhibition
c1coc(-c2nc3ccccc3nc2-c2ccco2)c1,,18.3% (inactive)
Cc1ccc(C(C(=O)NCc2ccc(F)cc2)N(CCCO)C(=O)C2COc3ccccc3O2)o1 (centres undefined),,-18.2% (inactive)
Cc1ccc([C@@H]2[C@@H]3C(=O)N(c4ccccc4)C(=O)[C@@H]3[C@]3(C)C(=O)N(Cc4ccccn4)CC(=O)N23)o1,,-36.8% (inactive)
Oc1ccc(-c2csc(Nc3ncccn3)n2)cc1O,10.2 µM (active),
COc1ccccc1C1/C(=C(/O)c2ccc(C)cc2)C(=O)C(=O)N1CC(C)O (centres undefined),,-24% (inactive)
Oc1ccc(-c2nc3cnccn3c2Nc2ccc3c(c2)OCCO3)cc1,3.53 µM (active),
COc1ccc(/C=N/NC(=O)c2ccc(Br)cc2)cc1CN1CCOCC1,13 µM (active),
Cc1nn(-c2ccc(Cl)cc2)c2[nH]c(=O)c(CNCc3ccc4c(c3)OCO4)cc12,,-5.68% (inactive)
Cc1[nH]nc(Nc2ccc(O)cc2)c1[N+](=O)[O-],3.93 µM (active),
Cc1ccc(/C=N/N2C(=O)c3ccccc3NC2c2ccc(C)cc2)cc1 (centres undefined),,-27.4% (inactive)
COc1cc(/C=N/NC(=S)Nc2cccc(C(=O)O)c2)ccc1O,2.66 µM (active),
Cc1ccc(-n2nnnc2C(Cl)(Cl)c2nnnn2-c2ccc(C)cc2)cc1,,-30.1% (inactive)
CN(C)S(=O)(=O)c1cccc(-n2sc3ccccc3c2=O)c1,8.98 µM (active),
CCOC(=O)C[n+]1c(C)sc2ccc(OC)cc21,,19.2% (inactive)
Cc1cccc(-n2c3nc(=O)[nH]c(=O)c-3cc3cc([N+](=O)[O-])ccc32)c1,,-3.39% (inactive)
CCCC1Nc2ccc(C(=O)O)cc2C2C=CCC12 (centres undefined),,8.3% (inactive)
C[C@H](CCC(=O)O)[C@H]1CC[C@H]2[C@@H]3CC[C@@H]4C[C@H](O)CC[C@]4(C)[C@H]3CC[C@]12C,,-14.9% (inactive)
CC(=O)Nc1ccc(S(=O)(=O)N2CCN(Cc3ccccc3[N+](=O)[O-])CC2)cc1,,-7.97% (inactive)
O=C(COc1ccc2c(-c3ccccc3)cc(=O)oc2c1)N[C@@H](Cc1c[nH]c2ccc(O)cc12)C(=O)O,31.3 µM (active),
COc1cc2c(cc1OC)-c1cc(Nc3ccc(N(C)C)cc3)nc(=O)n1CC2,1.76 µM (active),
N#C/C(=C\c1ccc(O)c(O)c1)C(=O)NCCCc1ccccc1,8.38 µM (active),
Cc1ccc2oc(=O)c(/C=C(\O)CC(C)C)nc2c1,4.38 µM (active),
COc1ccc(N2CCC(CNC(=O)Nc3cccc(OC)c3)C2)cc1 (centres undefined),3.36 µM (active),
COc1cc(/C=N/NC(=O)c2cccc(S(=O)(=O)N3CCCC3)c2)ccc1O,4.27 µM (active),
COc1ccc2nc(COC(=O)c3cccs3)c(C(C)=O)[n+]([O-])c2c1,,15% (inactive)
O=c1c(C(c2c(O)nc3n(c2=O)CCS3)c2cccc3ccccc23)c(O)nc2n1CCS2,20.9 µM (active),

SMILES,IC50,inhibition
Cc1cc(C(F)(F)F)nc2c(Cl)c(C(C)(C)C)nn12,,-28.7% (inactive)
COc1ccc(-c2c(C)nn3c(-c4ccccc4)cc(C)nc23)cc1,,-13.8% (inactive)
Cc1csc(NC(=O)NC2(C(F)(F)F)Oc3ccccc3O2)n1,12 µM (active),
COc1ccc(NC(=O)N2CCCC(C(=O)Nc3cccc(C)c3C)C2)cc1 (centres undefined),,21.9% (inactive)
CCOc1cc(NS(=O)(=O)c2ccc(NC(C)=O)cc2)c(OCC)cc1NC(=O)c1cccs1,7.08 µM (active),
Cc1cc(C)c2c(CCl)cc(=O)oc2c1,,0.16% (inactive)
CCc1ccc2cccc3c2c1N=CN3C,8.65 µM (active),
O=C1/C(=C/c2ccncc2)SC(=S)N1Nc1ccccc1,77.6 µM (active),
Cc1ccn2cc(-c3ccc(O)c(O)c3)nc2c1,7.1 µM (active),
O=C(N/N=C/c1ccc(-c2ccc(S(=O)(=O)Nc3ncccn3)cc2)o1)c1cc2ccccc2cc1O,,17.8% (inactive)
COc1cc(/C(C)=N/NC(=O)CSc2nnc(C)s2)ccc1O,8.44 µM (active),
O=S(=O)(Nc1cc(Sc2cccc3cccnc23)c(O)c2ccccc12)c1ccc(F)cc1,,-52.5% (inactive)
COc1cc(/C=C(\C#N)c2nc3ccccc3n2C)cc(OC)c1O,6.31 µM (active),
FC(F)(F)c1ccc(Cl)c(-n2c(-c3cc(-c4ccco4)[nH]n3)n[nH]c2=S)c1,,8.69% (inactive)
O=C(CSc1nc2ccccc2c(=O)[nH]1)c1ccc(O)c(O)c1,9.7 µM (active),
Cc1ccc(C)n1Cc1ccc(C(=O)O)cc1,,-19.6% (inactive)
O=C(N/N=C(\c1ccccc1)c1cccnc1)c1cc(O)ccc1O,3.71 µM (active),
COc1ccc2cc(-c3[nH]ncc3CN3CCCN(c4ccccc4)CC3)ccc2c1,,4.26% (inactive)
CNC(=S)Nc1ccc(Nc2ccccc2)cc1,4.39 µM (active),
CCOC(=O)c1c(NC(=O)c2ccc(S(=O)(=O)N(C)CC3CCCO3)cc2)sc2c1CC(C)(C)NC2(C)C (centres undefined),,0.64% (inactive)
COc1cc(/C=C2\S/C(=N/S(=O)(=O)c3ccc(C)cc3)NC2=O)c([N+](=O)[O-])cc1OC,,-14.9% (inactive)
COc1cc(/C=N/NC(=O)CSc2ccccn2)ccc1O,4.11 µM (active),
COCCCNC(=O)c1cc2cc3cc(OC)ccc3nc2o1,,5.55% (inactive)
COc1ccccc1NC(=O)c1c(NC(=O)CCC(=O)O)sc2c1CCCCC2,,11.2% (inactive)
Cn1c(SCC(=O)c2ccc(O)c(O)c2)nnc1-c1cccs1,15.9 µM (active),
O=C(CN1C(=O)S/C(=C\C=C\c2ccccc2)C1=O)Nc1ccc(C(=O)O)cc1,,18.8% (inactive)

SMILES,IC50,inhibition
CC(=O)NS(=O)(=O)c1ccc(NC(=S)NC(=O)Cc2ccccc2)cc1,,20.9% (inactive)
CN1CC(C(=O)O)Cc2c1ccc1ccccc21 (centres undefined),8.64 µM (active),
CC(/C=C/c1ccc(O)cc1)=N/O,3.08 µM (active),
Cn1c(=O)oc2cc(S(=O)(=O)Nc3ccc(O)cc3)ccc21,3.81 µM (active),
COc1ccc(-c2cc(-c3ccco3)[nH]c(=O)c2C#N)cc1OC,,-30% (inactive)
CC(=O)Nc1cccc(C(=O)OCC(=O)Nc2nnc(-c3ccccc3)o2)c1,,24.2% (inactive)
Oc1ccc(/C=N/Nc2cc(N3CCOCC3)nc(N3CCOCC3)n2)cc1O,4.67 µM (active),
CC1=C(C#N)c2nc(N)c(C#N)c(C)c2/C1=C\c1ccc(-c2ccccc2C(=O)O)o1,,24.6% (inactive)
COc1cc(/C=N/NC(=O)c2ccc3nc[nH]c3c2)ccc1O,5.28 µM (active),
O=C1COc2ccc(C(=O)COC(=O)/C=C/c3ccc(Br)o3)cc2N1,,13.8% [at 50 µM] (inactive)
CNC[C@@H](C)NC[C@@H](Cc1ccccc1)NCCc1ccccc1,,2.97% (inactive)
Cc1c(NC(=O)CN2CCN(c3ccc(O)cc3)CC2)c(=O)n(-c2ccccc2)n1C,8.18 µM (active),
CCc1cc2c(Nc3ccc(O)cc3)nc(C)nc2s1,4.69 µM (active),
Cc1ccccc1Nc1c(-c2ccccn2)nc2ccccn12,10.9 µM (active),
O=C(OCn1nnc2ccccc2c1=O)c1ccc(O)cc1,,-20.6% (inactive)
CC(=O)N1CCN(c2ccc(NCc3cccc4ccccc34)cc2)CC1,4.52 µM (active),
CCCCNC(=O)c1sc(=S)n2c1[nH]c(=O)c1ccccc12,57.9 µM (active),
N/C(=N\N=C\c1ccc(O)c(O)c1)c1nonc1N,14 µM (active),
CSc1nc(Cl)cc(Nc2ccc(O)cc2)n1,11.3 µM (active),
COc1ccccc1NC(=O)COc1ccc(/C=N/n2cnnc2)cc1OC,,24.4% (inactive)
Oc1ccc(N=Cc2ccc(O)c(O)c2)cc1,2.65 µM (active),
CCN(C(=O)CN1CCN(c2cccc(Cl)c2)CC1)c1c(N)n(Cc2ccccc2)c(=O)[nH]c1=O,,-12.3% (inactive)
O=C(O)CN1C(=O)/C(=C/c2ccc(N3CCCCC3)o2)SC1=S,38.4 µM (active),
O=C(CCCCl)NC1=NN(c2ccccc2)C(=O)C1,12.6 µM (active),
COCCn1nnnc1C(c1cc2cc(OC)c(OC)cc2[nH]c1=O)N1CCN(c2ccc(O)cc2)CC1 (centres undefined),8.81 µM (active),
COc1cc(/C=N/NS(=O)(=O)c2ccc(Br)cc2)ccc1O,14.6 µM (active),

SMILES,IC50,inhibition
O=C(CCO)c1ccc(O)cc1,,9.16% (inactive)
CCN(CC)c1ccc(/C=N/O)cc1,4.69 µM (active),
O=C(OC1CCCCC1=O)c1cc(=O)c2ccccc2o1 (centres undefined),,-12.4% (inactive)
CN(C)C(=S)Nc1ccc(N2CCOCC2)cc1,2.52 µM (active),
CCOC(=O)c1c(C)[nH]c(C(=O)OCC(=O)Nc2cc(Cl)ccc2OC)c1C,,-25.2% (inactive)
CCOc1ccc(NCc2cccn2-c2nnc(N3CCC(C(=O)NCCCN4CCCCC4CC)CC3)s2)cc1 (centres undefined),5.76 µM (active),
O=S(=O)(c1cccs1)N1CCN(c2ccc(O)cc2)CC1,5.21 µM (active),
Cc1ccccc1NC(=O)CSc1nnc(-c2ccco2)c(-c2ccco2)n1,,9.02% (inactive)
CC(C)CC(NC(=O)C1CCC(=O)N1C(=O)OCc1ccccc1)C(=O)NC(Cc1ccccc1)C(N)=O (centres undefined),,-23% (inactive)
CC(=O)N1c2c(cc(Br)cc2S(=O)(=O)N2CCCCC2)CC1C (centres undefined),,17.1% (inactive)
COc1ccccc1C(NC(C)=O)c1c(O)ccc2ccc(O)cc12 (centres undefined),,0.8% [at 50 µM] (inactive)
CC(C)C(C(=O)O)N1C(=O)/C(=C/C=C/c2ccco2)SC1=S (centres undefined),,-26.3% (inactive)
CCn1c(SCC(=O)Nc2cccc(C(C)=O)c2)nnc1C(C)C,,22.6% (inactive)
Cc1[nH]c2ccccc2c1-c1csc(NC(=O)CSCC(=O)O)n1,14.6 µM (active),
Cc1cc(-c2ccc(N=Nc3c(S(=O)(=O)O)cc4cc(S(=O)(=O)O)cc(N)c4c3O)c(C)c2)ccc1N=Nc1c(S(=O)(=O)O)cc2cc(S(=O)(=O)O)cc(N)c2c1O,11.5 µM (active),
COc1ccc(N=Cc2nc(-c3ccccc3)oc2OC(C)=O)cc1,,4.59% (inactive)
CCN1CCC[C@H]1CNC(=O)c1c(O)c(Cl)cc(Cl)c1OC,,12.9% (inactive)
CN(C)C=NC1=NN(c2cccc(C(F)(F)F)c2)CC1,5.93 µM (active),
O=C(c1cc(F)ccc1F)C1CCCN(C(=O)c2ccc(F)cc2Cl)C1 (centres undefined),,-16.2% (inactive)
CCOc1cc(/C=N/NC(=O)CCn2nnc3ccccc32)ccc1O,3.32 µM (active),
CCn1c(SCC(=O)Nc2ccc(N(C)C)cc2)nnc1C1CC1,5.16 µM (active),
O=C(Cn1c(=O)oc2ccccc21)Nc1n[nH]c(=S)s1,88.8 µM (active),
Cc1ccc(/C=C2/SC(=O)NC2=S)o1,4.25 µM (active),
COc1ccc2c(c1)C(=O)Cc1ccccc1O2,,-33.9% (inactive)
CC1(OC(=O)CCc2ccccc2)C(=O)C=C2C=C(c3ccc(C#N)cc3)N(Cc3ccco3)C=C2C1=O (centres undefined),,21% (inactive)
CCN(CC)S(=O)(=O)c1ccc(OC)c(NC(=S)Nc2cccc(C)c2)c1,,-0.28% (inactive)
